FBW7 activator: human FBW7 E3 ligase activation, primary screen. AlphaScreen FBW7–phospho-cyclin E peptide binding, activator screen. normalized activity (activation), % at 26.1 µM. Q969H0. 650,000 tested, 0.13% active; in the data active = normalized activity above about 1.9%;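 also: purified mutant Fbw7 with reduced substrate affinity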
GPR151 activ: activators of human GPR151; PathHunter beta-arrestin GPR151 cells, luminescence; activation, % at 11.2 µM; 650,000 tested, 1% active; in the data active = activation above about 4.9%
Target sequence (Q8TDV0 whole entry, looked up): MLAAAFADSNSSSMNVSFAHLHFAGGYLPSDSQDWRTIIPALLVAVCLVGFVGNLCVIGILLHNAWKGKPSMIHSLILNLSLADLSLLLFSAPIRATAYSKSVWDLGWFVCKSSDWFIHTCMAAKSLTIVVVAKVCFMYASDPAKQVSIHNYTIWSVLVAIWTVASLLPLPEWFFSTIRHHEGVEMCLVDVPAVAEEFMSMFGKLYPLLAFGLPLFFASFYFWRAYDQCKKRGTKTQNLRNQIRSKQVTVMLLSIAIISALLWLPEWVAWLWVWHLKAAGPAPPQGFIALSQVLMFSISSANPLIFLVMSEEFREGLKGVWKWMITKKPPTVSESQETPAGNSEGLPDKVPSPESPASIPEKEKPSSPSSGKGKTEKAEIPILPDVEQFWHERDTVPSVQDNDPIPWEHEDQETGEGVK
TEAD-YAP block: TEAD-YAP interaction inhibition. HEK-TIYL cells, TEAD-Gal4/YAP UAS-luciferase luminescence. inhibition, % at 9.12 µM. 640,000 tested, 1.4% active; in the data active = inhibition above about 32%
MITF primary: blocks human microphthalmia-associated transcription factor | O75030 | AlphaScreen MITF homodimerization, bead proximity signal | inhibition, % at 2.6 µM | 650,000 tested, 0.91% active | AID 1259374; in the data active = inhibition above about 50%
MITF inh conf: human MITF inhibition, confirmation; shares compounds with MITF primary; AID 1259372; 4,700 tested, 16% active; inhibition, % at 2.6 µM; AlphaScreen MITF homodimerization, biotin/His-MITF beads;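 active = inhibition above a cutoff derived from the DMSO control wells, cut at about 28% in these data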;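 also: inhibitors lower the bead chemiluminescence by keeping MITF from dimerizing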
AS interf DR: optically interferes with AlphaScreen signal in dose response; IC50, µM; AlphaScreen optical interference counterscreen, cell-free; 480 tested, 6% active; shares compounds with MITF primary; call rule not given here
AS interf ctr: AlphaScreen optical interference, counter-screen | inhibition, % at 2.6 µM | shares compounds with MITF primary | 4,700 tested, 7.6% active | LysRS AlphaScreen counterscreen, signal interference, triplicate | AID 1259376;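 active = inhibition above a cutoff derived from the DMSO control wells, cut at about 30% in these data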
Numbers stand for hits; 0 = inactive; - = no result given. Compounds with a hit are over-represented: about 3.5% of the library has one in this group of screens.

SMILES	FBW7 activator	GPR151 activ	TEAD-YAP block	MITF primary	MITF inh conf	AS interf ctr	others
CCOC(=O)C1CCN(S(=O)(=O)c2ccc(Cl)cc2OC)CC1	0	0	0	59	0	0
CCc1nc2c(sc3cccc(F)c32)c(=O)n1CC(=O)NCc1ccc(Cl)cc1	0	0	0	55	0	0
O=S(=O)(c1ccc(F)cc1)N1CCCN(Cc2c(F)cccc2F)CC1	0	0	0	0	-	-
CCOc1ccc(N2CCN(CC(=O)Nc3ccc(SC)cc3)C2=O)cc1	0	0	0	61.4	0	0
COc1ccc(Br)cc1CN1CCN(C(=O)c2ccccc2F)CC1	0	0	0	65	0	0
N#Cc1ccc(/C=N/NC(=O)c2ccccc2O)cc1	0	0	0	0	-	-
CCOc1cc(CN2CCN(C3CC4CCC3C4)CC2)ccc1OC (stereo not given)	0	0	0	69.1	0	0
COc1ccc(Cl)cc1C(=O)NCCCCN1CCOC(c2ccccc2)C1 (stereo not given)	0	0	0	0	-	-
O=C(c1cccnc1)c1c(N2CCOCC2)[nH]c(=O)c2ccccc12	0	0	0	0	-	-
COc1cccc(-c2ncc3ccccn23)c1	0	0	0	68	0	32
Cc1cccc(CC(=O)Nc2cnn(-c3cccc(C(=O)N4CCCO4)c3)c2)c1	0	0	0	0	-	-
Cc1ccc(C(=O)Nc2scc(-c3ccccc3)c2C(=O)N2CCN(C)CC2)cc1	0	0	0	0	-	-
Fc1cccc(CN2CCN(Cc3cccc4ccccc34)CC2)c1	0	0	0	86	0	0
CC(C)NC(=O)c1cc(-c2ccc(Br)cc2)on1	0	0	0	0	-	-
O=C(CNCCN1CCOCC1)NCc1ccc2c(c1)OCO2	0	0	0	84	0	0
CCOc1cc(C2NC(C(=O)O)CS2)ccc1OCc1ccc(C)cc1 (stereo not given)	0	0	0	0	-	-
CC(C(=O)N1CCN(Cc2ccccc2)CC1)N(c1ccc(Cl)cc1)S(C)(=O)=O (stereo not given)	0	0	0	83	0	0
Cc1ccc(C2CC(c3cccs3)=NN2C(=O)CCC(=O)O)cc1 (stereo not given)	0	0	0	0	-	-
Clc1ccc(OCCN2CCNCC2)c(Br)c1	0	0	0	64.8	0	0
CCNc1cc(C)nc(N2CCN(C(=O)c3c(F)cccc3Cl)CC2)n1	0	0	0	0	-	-
CC(C)(C)NC(=O)c1cccc(NC(=O)/C=C\c2ccccc2)c1	0	0	0	0	-	-
CCNc1cc(N(CC)CCO)c2noc3c2c1C(=O)c1ccccc1-3	0	0	0	0	-	-
COc1ccc2oc(=O)c(-c3ccc([N+](=O)[O-])cc3[N+](=O)[O-])cc2c1	0	0	0	0	-	-
FC(F)(F)c1ccccc1CN1CCN(Cc2ccccc2C(F)(F)F)CC1	0	0	0	70	0	0
COc1ccc(C[C@@H]2NC(=O)[C@H]3CN(C(=O)c4ccc(-c5ccccc5)cc4)CCN3C2=O)cc1	0	0	0	0	-	-
SMILES	FBW7 activator	GPR151 activ	TEAD-YAP block	MITF primary	MITF inh conf	AS interf ctr	others
CC(=O)c1cccc(NC(=O)CSc2ccc(-c3ccccc3)nn2)c1	0	0	0	0	-	-
O=c1c(Cl)c(NCCO)cnn1C12CC3CC(CC(C3)C1)C2	0	0	0	0	-	-
COc1ccc(CN2CCN(C(=O)c3cccs3)CC2)cc1OC	0	0	0	0	-	-
CC1(C)C(=O)N(CC2CO2)C(=O)N1CN1C(=O)N(CC2CO2)C(=O)C1(C)C (stereo not given)	0	0	0	0	-	-
COc1cc(CNC(=O)C2CC2)cc(OC)c1OC	0	0	0	0	-	-
c1ccc(N2CCN(C3CCN(Cc4ccncc4)CC3)CC2)cc1	0	0	0	75	0	0
C=CCOC(=O)C1=C(C)NC(S)=C(C#N)C1c1cccnc1 (stereo not given)	0	0	0	0	-	-
COc1ccccc1-c1nnc(SCC(=O)N2CCc3ccccc32)o1	0	0	0	62	0	0
COc1cc(OC)c(OC)cc1CN1CCN(Cc2ccccc2Cl)CC1	0	0	0	75	0	0
CC(=O)c1ccc(OCCN2CCN(C)CC2)cc1	0	0	0	66.5	0	0
CCCN(CCO)Cc1cccc2ccccc12	0	0	0	0	-	-
Cc1nn(-c2ccccc2)c2c1C(c1cccc(F)c1)C(C#N)=C(N)O2 (stereo not given)	0	0	0	0	-	-
CN(CCc1ccccn1)Cc1cccc([N+](=O)[O-])c1	0	0	0	0	-	-
COc1cc(CN2CCN(Cc3ccc(F)cc3)CC2)cc2c1OCO2	0	0	0	76	0	0
CCOc1ccccc1/C=C1/N=C(c2ccccc2C)OC1=O	0	0	0	0	-	-
CN(C)CC(C)(C)CNC(=O)C1CCN(Cc2ccccc2Cl)CC1	0	0	0	63	0	0
COc1cc(OC)cc(C(=O)NC(C(=O)NCCc2ccccn2)C(C)C)c1 (stereo not given)	0	0	0	0	-	-
COCCNCC(=O)Nc1ccc(CN2CCCCC2)cc1	0	0	0	53.0	0	0
COc1ccccc1COCC(O)CNCCCN(C)C (stereo not given)	0	0	0	56.1	0	0
Brc1ccccc1CN1CCN(Cc2ccco2)CC1	0	0	0	78	0	0
O=C1OC(OC(=O)c2ccco2)C(Nc2ccccc2)=C1Cl (stereo not given)	0	0	0	70.8	0	0
COc1ccc2c(c1)nc(SCC(=O)C(C)(C)C)n2C	0	0	0	0	-	-
COC(=O)c1ccc(CN(C)C2CCN(C)CC2)cc1	0	0	0	57	0	0
CC(=O)Nc1cc(-c2ccnc(N)n2)ccc1NC(=O)COc1cccc(C)c1	0	0	0	0	-	-
CN(CCc1ccccn1)C(=O)c1ccc(F)cc1	0	0	0	77	0	0
SMILES	FBW7 activator	GPR151 activ	TEAD-YAP block	MITF primary	MITF inh conf	AS interf ctr	others
COc1ccccc1C1(NC(=O)CCCCC2SCC3NC(=O)NC32)CCCC1 (stereo not given)	0	0	0	105.4	66.2	0	AS interf DR=4.88
O=C(CCN1C(=O)/C(=C/C=C/c2ccccc2)SC1=S)Nc1ccccn1	0	0	0	0	-	-
COc1cc(CN2CCN(C(=O)c3ccccc3)CC2)cc(OC)c1O	0	0	0	0	-	-
CCCCNCCOCCOc1cccc(Cl)c1	0	0	0	80	0	0
CCOC(=O)N1CCC(NC(=O)c2ccc3c(c2)NC(=O)C(CSCc2ccccc2C)N3)CC1 (stereo not given)	0	0	0	0	-	-
COc1ccc(C(=O)N2CCc3c([nH]c4ccccc34)C2c2ccc(OC)cc2)cc1 (stereo not given)	0	0	0	0	-	-
c1ccc(COc2ccc(OCCCCn3ccnc3)cc2)cc1	0	0	0	60.3	36.0	0	AS interf DR=0
CCN(C(=O)CN1CCN(C)CC1)c1cccc2ccccc12	0	0	0	84.5	0	0
COc1ccc(-c2n[nH]c(=S)n2-c2cc(OC)ccc2OC)cc1	0	0	0	0	-	-
